KDM5B inhibitor: inhibitors of human KDM5B histone demethylase. hit rate 2.6% among 220,000. AID 1347165. Q9UGL1. KDM5B demethylase, FDH-coupled NADH fluorescence (FDH is formaldehyde dehydrogenase). Potency, µM (titrated, usually from 57.7 µM), actives largely listed as inhibitors; active means well fitted inhibition curve with a large enough effect; further: 0% is about no effect; nearly all actives have a fitted effect of over 70% in size
Target sequence (Q9UGL1 whole entry, looked up): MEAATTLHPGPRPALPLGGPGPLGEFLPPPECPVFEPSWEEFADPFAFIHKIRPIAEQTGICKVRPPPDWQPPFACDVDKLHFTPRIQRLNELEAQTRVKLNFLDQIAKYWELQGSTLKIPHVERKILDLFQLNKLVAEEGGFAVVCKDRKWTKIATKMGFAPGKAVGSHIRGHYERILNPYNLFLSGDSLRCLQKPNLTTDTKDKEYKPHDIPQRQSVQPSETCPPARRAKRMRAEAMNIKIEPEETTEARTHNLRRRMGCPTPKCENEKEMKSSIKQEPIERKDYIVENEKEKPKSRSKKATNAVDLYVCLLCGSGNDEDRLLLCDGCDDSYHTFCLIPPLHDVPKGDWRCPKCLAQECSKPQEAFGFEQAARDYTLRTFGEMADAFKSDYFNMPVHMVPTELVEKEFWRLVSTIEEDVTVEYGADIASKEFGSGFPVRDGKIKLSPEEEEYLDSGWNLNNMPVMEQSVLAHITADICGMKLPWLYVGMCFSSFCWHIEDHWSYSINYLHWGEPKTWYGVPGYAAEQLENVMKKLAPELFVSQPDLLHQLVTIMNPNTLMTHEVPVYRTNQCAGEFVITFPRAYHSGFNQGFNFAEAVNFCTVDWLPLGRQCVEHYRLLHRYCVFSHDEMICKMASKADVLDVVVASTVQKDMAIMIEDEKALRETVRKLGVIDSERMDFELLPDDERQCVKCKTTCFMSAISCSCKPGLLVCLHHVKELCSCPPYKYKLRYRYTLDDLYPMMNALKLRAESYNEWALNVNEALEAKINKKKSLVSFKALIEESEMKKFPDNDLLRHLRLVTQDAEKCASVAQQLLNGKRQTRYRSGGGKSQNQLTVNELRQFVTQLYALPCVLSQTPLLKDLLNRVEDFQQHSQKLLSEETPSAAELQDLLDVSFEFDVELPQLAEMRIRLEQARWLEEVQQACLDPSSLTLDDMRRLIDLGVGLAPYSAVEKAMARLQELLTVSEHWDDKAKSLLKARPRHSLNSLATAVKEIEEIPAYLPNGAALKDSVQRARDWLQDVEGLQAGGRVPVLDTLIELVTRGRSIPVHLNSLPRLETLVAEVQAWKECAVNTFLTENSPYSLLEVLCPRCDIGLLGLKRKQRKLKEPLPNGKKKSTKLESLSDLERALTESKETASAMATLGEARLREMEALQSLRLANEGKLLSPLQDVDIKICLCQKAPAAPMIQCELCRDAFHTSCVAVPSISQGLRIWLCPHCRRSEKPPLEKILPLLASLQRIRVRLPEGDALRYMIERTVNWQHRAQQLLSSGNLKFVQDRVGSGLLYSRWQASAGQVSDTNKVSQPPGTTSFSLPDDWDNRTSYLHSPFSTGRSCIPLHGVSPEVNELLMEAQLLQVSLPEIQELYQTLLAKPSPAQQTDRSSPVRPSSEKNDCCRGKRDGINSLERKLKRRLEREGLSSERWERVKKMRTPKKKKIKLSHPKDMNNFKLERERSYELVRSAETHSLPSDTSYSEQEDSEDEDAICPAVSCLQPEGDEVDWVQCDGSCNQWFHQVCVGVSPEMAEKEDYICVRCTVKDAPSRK
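Compound dilutions met 200 nM (final) KDM5BΔAP for 10 min at room temperature before substrate addition. The substrate mix held 12.5 µM H3K4me3 with cofactors 25 µM α-ketoglutarate and 50 µM Fe²⁺. NADH signal gain over 30 min defined activity.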
* hit, by the source's call; i = inactive. This is one part of a sample in which hits are shown more often than they occur. Potency means the concentration at half of the fitted maximal effect.

SMILES	KDM5B inhibitor
CCc1cc(=O)n(CC(=O)Nc2ccc(C(=O)OC)cc2)c(-c2ccccc2)n1	i
O=C(Cn1nc(-c2cccs2)c2ccccc2c1=O)Nc1ccc(N2CCCCC2)cc1	i
Cc1cc(NC(=O)CS(=O)(=O)c2ccc(C(C)(C)C)cc2)no1	i
O=C(N[C@H]1CO[C@H]2[C@@H]1OC[C@@H]2Nc1nccc(-c2cccs2)n1)C1CCCCC1	35.5µM*
COc1cccc(NC(=O)CSc2nnc(C3CCCCC3)n2-n2cccc2)c1	i
CCCC(=O)N(CC)CCc1ccccc1	i
Cn1ccc(NC(=O)C2(C)COCc3cnc(Nc4ccccc4)nc32)n1 (stereo unspecified)	i
CC(=O)NC(C(=O)O)=C(Cl)Cl	i
Nc1ccc(Sc2ccc(Cl)cc2)cc1	i
Cc1cn2nc(C(=O)NCc3ccc(C(C)C)cc3)cc2c(N2CCSCC2)n1	14.1µM*
Cc1cc(NC(=O)C(C)Sc2nnc3c(Cl)cc(Cl)cn23)on1 (stereo unspecified)	i
COc1ccc(-c2cc(C(=O)NCCCN3CCOCC3)c3ccccc3n2)cc1OC	i
O=C(CCc1ccsc1)N1CCCC(C(F)(F)F)C1 (stereo unspecified)	i
Cc1cccc(S(=O)(=O)N2CCN(C3CCN(Cc4ccccn4)C3=O)CC2)c1 (stereo unspecified)	i
COc1ccc(N/C=C/C(=O)c2ccc(C)c(C)c2)cc1Cl	i
Cc1cc(CN(C)Cc2ccc(F)cc2)no1	i
COCc1ccc2c(c1)c(OC(C)(C)C(=O)NCCc1cccnc1)nn2Cc1ccccc1	i
O=C(Nc1ccc2c(c1)OCCO2)c1cc2c(s1)-c1ccc(Cl)cc1S(=O)(=O)C2	i
OC[C@@H](O)CNc1nccc(C2(c3ccccc3Cl)CCNCC2)n1	i
CC(C)c1ccc(CNC(=O)c2ccc(Cn3ccn4nc5c(c4c3=O)CCCC5)cc2)cc1	28.2µM*
Nc1nc(C2CC(O)C2)cc(N2CCC(Cc3ccc(F)cc3)CC2)n1 (stereo unspecified)	i
CC(C)N(C(=O)CSc1ccc(F)cc1)c1ccccc1	i
COc1ccc(-c2ccc3nnc(CNC(=O)c4sccc4C)n3n2)cc1	31.6µM*
C[C@@H](NC(=O)c1cccnc1)c1onc(-c2cccnc2)c1C(=O)O	i
Cc1ccc(/C=C(/C#N)C(=O)NC2CCCCC2)cc1C	i
SMILES	KDM5B inhibitor
Cc1ccc(-c2noc(-c3nc(Cc4ccccc4)no3)n2)cc1	i
CNC(=O)c1ccc2nc(CCc3ccccc3)oc2c1	i
COc1ccc(CN2CCN(CC(=O)Nc3ccccc3C(=O)NC3CCCC3)CC2)cc1	i
O=C1CCCC2=C1C(c1ccccc1F)n1nnnc1N2 (stereo unspecified)	i
Cc1oc(-c2ccccc2)nc1CC(=O)Nc1ccc(Br)cc1F	i
O=C(OCc1nnnn1-c1ccccc1)C1(c2ccccc2)CCCC1	i
COc1ccc(CN2Cc3[nH]nc(-c4ccccc4OC)c3CC2=O)cc1	i
CN(C)C(=O)c1cc(F)cc(F)c1	i
Cn1cnc(S(=O)(=O)N2CC[C@@H]3COCCN(Cc4ccccc4)[C@@H]3C2)c1	i
CC(C)c1ccc(CNC(=O)c2ccc(N3CCCC3)c(NC(=O)NCc3ccc(F)cc3)c2)cc1	i
O=C(N/N=C(/c1ccccc1)c1ccncc1)C1CC1	i
COc1ccc(-c2noc(-c3nnn4c3COC(c3ccc(F)cc3)C4)n2)cc1OC (stereo unspecified)	22.4µM*
CCCCn1nnc(NC(=O)COc2cccc(C)c2)n1	i
O=C(c1nc(-c2cccc(C(F)(F)F)c2)c2cnccn12)N1CCCC1	31.6µM*
N#Cc1cccc(NC(=O)CSc2nnc(-c3ccc(F)cc3)n2CC2CCCO2)c1 (stereo unspecified)	i
Cc1onc(-c2c(Cl)cccc2Cl)c1C(=O)N1CCOCC1	i
CCn1c(=O)c2ccccc2n(CC(=O)Nc2cccc3cccnc23)c1=O	i
CN1Cc2ccc(Nc3ccccc3)nc2C(C)(C(=O)NCc2cccs2)C1 (stereo unspecified)	31.6µM*
CNC(=O)N1CCC(C2CCN(S(=O)(=O)c3cccc(C#N)c3)C2)CC1 (stereo unspecified)	i
Cn1cc(S(=O)(=O)N2CCCCC2)cc1C(=O)N1CCN(c2ccccc2F)CC1	i
CC(C)c1ccc(NC(=O)Cc2nn(C)c(=O)c3ccccc23)cc1	i
COCCNc1nc2c(S(=O)(=O)c3ccc(C)c(C)c3)nnn2c2ccccc12	79.4µM*
CC(C)n1cnnc1-c1nn(C)c2c1CN(C(=O)c1n[nH]c3ccccc13)CC2	i
O=C1Cc2c(-c3ccccc3)n[nH]c2CN1CCc1ccncc1	i
Cc1nn(CC(=O)NCc2cccnc2)c(=O)c2nc(-c3ccccc3)sc12	28.2µM*
SMILES	KDM5B inhibitor
CCC(C)c1ccc(OC(C)C(N)=O)cc1 (stereo unspecified)	i
COc1ccc(-n2ccn(CC(=O)Nc3cccc(F)c3)c2=O)cc1	i
COc1ccccc1-c1cc(C(=O)NCCc2ccc(Cl)cc2)nc2c1cnn2C	79.4µM*
COC(=O)CNC(=O)c1cc(-c2cccnc2)c2nncn2n1	100µM*
COc1cccc(C(=O)CSc2nnc(-c3cc4ccccc4o3)n2C)c1	i
COc1ccc(-c2cc3c(nc2OC)nc(CC2CC2)n3C)cc1	35.5µM*
CCC(CO)Nc1ncc2cc3ccccc3nc2c1C#N (stereo unspecified)	i
Cc1cccc(OCC(=O)NCCn2ccn3nc(-c4ccc(C)c(C)c4)cc3c2=O)c1	i
O=C(N[C@@H]1CCC[C@@H]1C(=O)NCCc1ccccc1)c1ccncc1	i
CCOc1ccc(S(=O)(=O)N2CCOCC2)cc1NC(=O)c1oc2ccccc2c1C	i
CC(C)Oc1ccc(C(=O)N2CCN(c3nc4sc5c(c4c(=O)n3C)CCCC5)CC2)cc1	i
CCCn1nc(C(=O)NC(c2cccs2)C(C)C)c2ccccc2c1=O (stereo unspecified)	i
Cc1cc(C(=O)N2CCc3c(nc[nH]c3=O)C2)c2cc(Cl)ccc2n1	i
CN(C)C(=O)c1ccc2cncn2c1	31.6µM*
CC(C(=O)NCCc1noc(-c2cccnc2)n1)c1ccccc1 (stereo unspecified)	i
CSc1ccc(CN(C)C(=O)c2ccc3c(c2)CCCC3)cc1	i
COC(=O)C(C)Oc1ccc2c(=O)c(-c3ccccc3)c(C(F)(F)F)oc2c1 (stereo unspecified)	i
CCn1c(CO)nnc1C1CC(NC(=O)c2nnc3nc(C)ccn23)C1 (stereo unspecified)	i
N#Cc1ccc(Cl)cc1NC(=S)NCCc1ccccc1	i
COCCCNC(=O)c1ccc2c(c1)CC(=O)N2Cc1ccccc1	i
CN(C(=O)c1ccc2cccc(F)c2n1)C1CCCN(CCCc2ccccc2)C1 (stereo unspecified)	i
COc1ccccc1NC(=O)c1c(C)cc(C)nc1SCC(=O)NCc1ccccc1	i
CC(C)(C)NC(=O)CC1(C(=O)NCc2ccc(Cl)cc2)CCCC1	i
CCOC(=O)C1=C(CN(C)Cc2ccccc2)NC(=O)NC1c1ccc(CC)cc1 (stereo unspecified)	i
CCc1nc(C#N)c(N2CCN(c3cccc(Cl)c3)CC2)o1	i
O=C1CC(c2ccccc2)N(C(=O)C2CC2)CCCN(C(=O)c2ccsc2)CCN1 (stereo unspecified)	i

Assay outcomes as filed in PubChem BioAssay.
